BoNT F protease = BoNT/F light chain protease inhibitors, primary screen, biochemical, flow cytometry, MLPCN library. Botulinum neurotoxin type F light chain protease (Clostridium botulinum). Multiplex microsphere protease cleavage assay. inhibition, % at 10 µM. actives 0.22% (n = 360,000). AID 588497, 2011; in the data active means inhibition above about 35%, passing the limit was not always enough; inconclusive means no clear call, values can overlap the other calls; further: plate controls were buffer without enzyme for full effect and enzyme alone for no effect
Anthrax LF prot = Bacillus anthracis LF protease inhibitors, primary screen, biochemical, multiplex microsphere, MLPCN library. inhibition, % at 10 µM. Lethal factor (Bacillus anthracis), P15917. multiplex microsphere protease cleavage assay. AID 588501, 2011. actives 0.12% (n = 360,000); further: plate controls were buffer without enzyme for full effect and enzyme alone for no effect
Target sequence (P15917 whole entry, looked up): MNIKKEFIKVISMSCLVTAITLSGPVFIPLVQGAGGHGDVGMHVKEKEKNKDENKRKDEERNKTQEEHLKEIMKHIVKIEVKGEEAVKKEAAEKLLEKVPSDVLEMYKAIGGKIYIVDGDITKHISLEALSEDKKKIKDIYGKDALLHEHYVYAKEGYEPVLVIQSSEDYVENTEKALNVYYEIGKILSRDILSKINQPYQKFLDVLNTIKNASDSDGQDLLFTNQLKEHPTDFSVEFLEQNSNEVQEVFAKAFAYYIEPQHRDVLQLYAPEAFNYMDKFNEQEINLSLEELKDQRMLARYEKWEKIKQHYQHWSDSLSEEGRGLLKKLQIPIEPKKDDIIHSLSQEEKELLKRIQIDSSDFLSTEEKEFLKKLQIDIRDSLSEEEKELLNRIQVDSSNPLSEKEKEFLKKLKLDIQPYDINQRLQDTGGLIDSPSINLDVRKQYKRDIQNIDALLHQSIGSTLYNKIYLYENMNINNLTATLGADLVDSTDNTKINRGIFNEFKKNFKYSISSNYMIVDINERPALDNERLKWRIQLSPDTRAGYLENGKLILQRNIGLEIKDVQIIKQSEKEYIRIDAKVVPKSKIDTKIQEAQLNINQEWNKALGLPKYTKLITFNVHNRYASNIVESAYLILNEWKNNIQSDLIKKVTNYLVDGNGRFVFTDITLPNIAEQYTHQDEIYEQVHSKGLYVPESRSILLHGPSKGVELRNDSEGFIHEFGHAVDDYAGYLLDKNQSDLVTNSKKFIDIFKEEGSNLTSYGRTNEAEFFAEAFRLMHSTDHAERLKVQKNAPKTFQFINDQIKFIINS
Bead autofluor = counter-screen for toxin protease inhibitors: compound fluorescence | compound autofluorescence counterscreen, microsphere flow cytometry; active compounds read high | fluorescence intensity (concentration not given with the values) | actives 3.1% (n = 360,000) | AID 624483; in the data active means fluorescence intensity above about 16000; inconclusive means no clear call, values can overlap the other calls
BoNT-A LC inh2 = BoNT/A light chain protease inhibitors, primary screen, biochemical, flow cytometry, MLPCN library; Botulinum neurotoxin type A light chain protease (Clostridium botulinum A str. ATCC 3502); multiplex microsphere protease substrate cleavage; inhibition, % at 10 µM; actives 0.17% (n = 360,000); AID 588499, 2011; further: plate controls were buffer without enzyme for full effect and enzyme alone for no effect
BoNTA LC inh 1 = BoNT/A light chain protease inhibitors, confirmation, biochemical, flow cytometry, cherry pick 1. shares compounds with BoNT F protease. actives 3% (n = 720). multiplex microsphere protease assay. inhibition, % at 10 µM. AID 602139, 2011; in the data active means inhibition above about 32%
BoNT-F LC CP1 = BoNT/F light chain protease inhibitors, confirmation, biochemical, flow cytometry, cherry pick 1. shares compounds with BoNT F protease. multiplex microsphere protease cleavage assay. inhibition, % at 10 µM. 720 tested, under 10 active; call rule not given here
Anthrax LF CP1 = Bacillus anthracis LF protease inhibitors, confirmation, biochemical, multiplex microsphere, cherry pick 1; multiplex microsphere protease cleavage assay; AID 602142, 2011; shares compounds with BoNT F protease; inhibition, % at 10 µM; 720 tested, under 10 active; call rule not given here
* = called active by the depositor. A selection: hits, their analogues and other compounds. The true share with any hit is near 3.5%. Unless noted, no stated cut-off is given here; in the data, active means inhibition above about 30%; inconclusive means no clear call, values can overlap the other calls; inactive means below that.

Screening Cc1ccc([C@H]2C[C@@H](n3cc(COC(=O)c4ccccc4)nn3)[C@H](O)CN2C(=O)c2cccs2)cc1 returned BoNT F protease -1, Anthrax LF prot -1, Bead autofluor 2883 and BoNT-A LC inh2 0.
Screening COc1ccc(N(C(=O)c2snc(C(N)=O)c2N)C(C(=O)NCC2CCCO2)c2ccc3ncccc3c2)cc1OC (stereo not drawn) returned BoNT F protease 38*, Anthrax LF prot 1, Bead autofluor 3435, BoNT-A LC inh2 -2, BoNTA LC inh 1 0, BoNT-F LC CP1 -7 and Anthrax LF CP1 1.
Screening COC(=O)c1ccc(COc2ccc(-c3nn[nH]n3)cc2)cc1 returned BoNT F protease 47*, Anthrax LF prot -28, Bead autofluor 4697, BoNT-A LC inh2 49*, BoNTA LC inh 1 0, BoNT-F LC CP1 3 and Anthrax LF CP1 -2.
For COc1ccc([N+](=O)[O-])cc1NCc1c(F)cccc1F the results were BoNT F protease -8, Anthrax LF prot 2, Bead autofluor 3428 and BoNT-A LC inh2 0.
O=C(NCCC1CCCC1)c1cccs1 was read as BoNT F protease inconclusive, Anthrax LF prot 31*, Bead autofluor 3779, BoNT-A LC inh2 inconclusive, BoNTA LC inh 1 0, BoNT-F LC CP1 1 and Anthrax LF CP1 -1.
CCOc1ccc(OCCC(=O)Nc2ccc3c(c2)OCO3)cc1 was read as BoNT F protease 2, Anthrax LF prot 6, Bead autofluor 3959 and BoNT-A LC inh2 0.
Screening CN(C)C(=O)Cn1cc(S(=O)(=O)Cc2ccccc2)c2ccccc21 returned BoNT F protease 0, Anthrax LF prot -1, Bead autofluor 5743 and BoNT-A LC inh2 0.
`Cc1ccc(NS(=O)(=O)c2ccc3c(c2)oc(=O)n3C)cc1C` gave BoNT F protease 4, Anthrax LF prot -11, Bead autofluor 3819 and BoNT-A LC inh2 -3.
CP(=O)(Nc1ccc(Cl)cc1)c1nc2c(s1)CCCC2 (stereo not drawn) was read as BoNT F protease -2, Anthrax LF prot -1, Bead autofluor 4233 and BoNT-A LC inh2 0.
Screening COc1ccc(CNC(=O)c2cccc(NC(=O)c3ccccc3)c2)cc1 returned BoNT F protease 40*, Anthrax LF prot 0, Bead autofluor 2804, BoNT-A LC inh2 4, BoNTA LC inh 1 0, BoNT-F LC CP1 -7 and Anthrax LF CP1 -2.
Cc1ccc(NC(=O)CC2(CC(=O)O)CCCC2)cc1 was read as BoNT F protease 33, Anthrax LF prot 11, Bead autofluor 4216 and BoNT-A LC inh2 0.
Screening CC(C)CNS(=O)(=O)c1ccc(CCC(=O)NC2CCCCC2)cc1 returned BoNT F protease 11, Anthrax LF prot 59*, Bead autofluor 3071, BoNT-A LC inh2 -1, BoNTA LC inh 1 -1, BoNT-F LC CP1 -5 and Anthrax LF CP1 -1.
Screening COc1ccc(C(=O)NCCn2ccc3ccccc32)cc1 returned BoNT F protease 11, Anthrax LF prot 36*, Bead autofluor 9335, BoNT-A LC inh2 53*, BoNTA LC inh 1 2, BoNT-F LC CP1 13 and Anthrax LF CP1 1.
Screening COc1ccc(C(=O)NCc2ccc3c(c2)OCO3)cc1S(=O)(=O)NCc1ccc(Cl)cc1 returned BoNT F protease -9, Anthrax LF prot 0, Bead autofluor 2024 and BoNT-A LC inh2 -1.
Screening COc1ccc(Nc2nc(C(=O)NCCCN3CCOCC3)cs2)cc1 returned BoNT F protease -3, Anthrax LF prot 0, Bead autofluor 16850* and BoNT-A LC inh2 -1.
COc1ccc(-c2ccnc(SCC(=O)c3ccc(Cl)cc3)n2)cc1 was read as BoNT F protease 70*, Anthrax LF prot 38*, Bead autofluor 6905, BoNT-A LC inh2 8, BoNTA LC inh 1 0, BoNT-F LC CP1 -4 and Anthrax LF CP1 -2.
Screening COc1cccc(OCc2cc(C(=O)N(C)C3CCCCC3)no2)c1 returned BoNT F protease -2, Anthrax LF prot 0, Bead autofluor 3698 and BoNT-A LC inh2 0.
`CC(C(=O)NCc1ccccc1Cl)n1cc([N+](=O)[O-])cn1` (stereo not drawn) gave BoNT F protease 38*, Anthrax LF prot -15, Bead autofluor 3781, BoNT-A LC inh2 -1, BoNTA LC inh 1 0, BoNT-F LC CP1 -4 and Anthrax LF CP1 -1.
CC(C)Cn1cnc2c(SCCc3ccccc3)nc(N)nc21 was read as BoNT F protease -7, Anthrax LF prot -4, Bead autofluor 3683 and BoNT-A LC inh2 0.
`COc1ccc2nc(C)cc(SCC(=O)Nc3c(C)cc(C)cc3C)c2c1` gave BoNT F protease 2, Anthrax LF prot 0, Bead autofluor 18106* and BoNT-A LC inh2 4.
For O=C(CN1C(=O)c2ccccc2C1=O)NCC(=O)Nc1ccccc1 the results were BoNT F protease 2, Anthrax LF prot 1, Bead autofluor 4308 and BoNT-A LC inh2 0.
Cc1ccc2c(c1)N(CC(=O)NCCCN1CCOCC1)C(=O)C(C(C)C)O2 (stereo not drawn) was read as BoNT F protease -3, Anthrax LF prot 0, Bead autofluor 6472 and BoNT-A LC inh2 -1.
`O=C(Nc1ccccc1)Nc1ccc(Cl)nc1Cl` gave BoNT F protease inconclusive, Anthrax LF prot -3, Bead autofluor 4047 and BoNT-A LC inh2 5.
Cc1ccc2cc(C#N)c(N3CCN(C(=O)c4cccs4)CC3)nc2c1 was read as BoNT F protease 40*, Anthrax LF prot -12, Bead autofluor 3441, BoNT-A LC inh2 -3, BoNTA LC inh 1 -3, BoNT-F LC CP1 -10 and Anthrax LF CP1 -5.
`COc1ccc(C(=O)Nc2ccc3c(c2)nc2n3CCSC2)cc1` gave BoNT F protease 38*, Anthrax LF prot 2, Bead autofluor 4353, BoNT-A LC inh2 7, BoNTA LC inh 1 0, BoNT-F LC CP1 -1 and Anthrax LF CP1 -5.
CCC(=O)Nc1nnc(S(=O)(=O)N(C)c2cc(C)cc(C)c2)s1 was read as BoNT F protease 42*, Anthrax LF prot 8, Bead autofluor 3945, BoNT-A LC inh2 -2, BoNTA LC inh 1 1, BoNT-F LC CP1 1 and Anthrax LF CP1 1.
CCOC(=O)C1CCN(C(c2cc3ccc(C)c(C)c3[nH]c2=O)c2nnnn2C2CCCCC2)CC1 (stereo not drawn) was read as BoNT F protease 38*, Anthrax LF prot 12, Bead autofluor 60118*, BoNT-A LC inh2 33*, BoNTA LC inh 1 -2, BoNT-F LC CP1 -5 and Anthrax LF CP1 -4.
`CN1C(=O)NC(=O)[C@]2(Cc3ccccc3N3CCN(c4ccccc4)CC32)C1=O` (stereo partly drawn) gave BoNT F protease -1, Anthrax LF prot -2, Bead autofluor 16912* and BoNT-A LC inh2 -2.
For Cc1c(C(=O)O)oc2ccc(S(=O)(=O)N3CCCC3)cc12 the results were BoNT F protease -3, Anthrax LF prot 2, Bead autofluor 6504 and BoNT-A LC inh2 0.
`CSc1nc(Oc2ccc(F)cc2F)cc(C(F)(F)F)n1` gave BoNT F protease 41*, Anthrax LF prot 3, Bead autofluor 3385, BoNT-A LC inh2 1, BoNTA LC inh 1 0, BoNT-F LC CP1 -8 and Anthrax LF CP1 -3.

Source: PubChem BioAssay (NMMLSC)
